KCNQ2 inh – inhibitors of rat KCNQ2 potassium channel; O88943; CHO-K1 KCNQ2, FluxOR thallium flux, 20 min; hits give low values; B-score at 10 µM; 1.1% of 310,000 active;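 active = fluorescence ratio B-score at most minus 3 library SDs, with starting brightness B-score within 2 library SDs, cut at about -5.5 in these data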
KCNQ2 enhance – enhances the rat KCNQ2 potassium channel; O88943; CHO-K1 KCNQ2, FluxOR thallium flux fluorescence; hits give high values; B-score at 10 µM; 0.54% of 310,000 active; AID 2239;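 active = fluorescence ratio B-score at least 3 SD of library B-scores, with initial fluorescence B-score within 3 of them, cut at about 5.3 in these data; same plate scores as AID 2156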;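 also: B-score of peak minus minimum over baseline fluorescence ratio after K+ and Tl+ stimulus; positive B-score means potentiation of KCNQ2 with more thallium influx and brighter signal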
Kir21 confirm – confirmation of mouse Kir2.1 potassium channel inhibitors; Kir2.1-expressing cells, FluxOR thallium flux fluorescence; hits give low values; 41% of 2,300 active; shares compounds with KCNQ2 enhance; Tl flux remaining, % of negative control (hits give low values), % at 10 µM;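 active = Primary-screen hit whose thallium flux fell at least 3 control SD below untreated wells in both duplicates, with normal baseline fluorescence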;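 also: 0% = blank wells without stimulus and 100% = stimulated no-compound controls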
HEK293 Tl flux – parental HEK293 activity in Kir2.1 inhibitor counter-screen | shares compounds with KCNQ2 enhance | parental HEK293 cells, FluxOR thallium flux fluorescence; 0% = unstimulated blank wells | FluxOR signal as % of negative control (100 = no effect), % at 10 µM | 19% of 2,300 active | AID 2105;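 active = dye signal at least 3 control SD above or below untreated wells in both duplicates, raw fluorescence within 3, either direction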;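 also: percent is based on the flux ratio of peak minus minimum fluorescence over baseline F0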
CHO-K1 Tl ctr – counter-screen for KCNQ2 potentiators: effect in parental CHO-K1 cells | shares compounds with KCNQ2 enhance | FluxOR thallium flux fluorescence; zero = vehicle mean+3SD, 100% = vehicle-minus-blank window | activity increase over 3SD of controls, % at 10 µM | 43% of 1,200 active;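 active = signal rise of at least 3 SD above the untreated control mean, in both duplicate wells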;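 also: counter screen of KCNQ2 potentiator hits so any rise reflects channel-independent effects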
KCNQ1 pot spec – tests whether KCNQ2 potentiators also act on human KCNQ1; shares compounds with KCNQ2 enhance; CHO KCNQ1 stable, FluxOR thallium flux fluorescence; beyond 3SD, as % of vehicle-control signal; activation over 3SD threshold, % at 10 µM; 28% of 1,200 active; AID 2283;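 active = fluorescence ratio rise of at least 3 SD of vehicle wells above their mean, in both replicate wells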;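 also: 0% = vehicle mean plus 3 SD and 100% = vehicle minus unstimulated blank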
Target sequence (P51787 whole entry, looked up): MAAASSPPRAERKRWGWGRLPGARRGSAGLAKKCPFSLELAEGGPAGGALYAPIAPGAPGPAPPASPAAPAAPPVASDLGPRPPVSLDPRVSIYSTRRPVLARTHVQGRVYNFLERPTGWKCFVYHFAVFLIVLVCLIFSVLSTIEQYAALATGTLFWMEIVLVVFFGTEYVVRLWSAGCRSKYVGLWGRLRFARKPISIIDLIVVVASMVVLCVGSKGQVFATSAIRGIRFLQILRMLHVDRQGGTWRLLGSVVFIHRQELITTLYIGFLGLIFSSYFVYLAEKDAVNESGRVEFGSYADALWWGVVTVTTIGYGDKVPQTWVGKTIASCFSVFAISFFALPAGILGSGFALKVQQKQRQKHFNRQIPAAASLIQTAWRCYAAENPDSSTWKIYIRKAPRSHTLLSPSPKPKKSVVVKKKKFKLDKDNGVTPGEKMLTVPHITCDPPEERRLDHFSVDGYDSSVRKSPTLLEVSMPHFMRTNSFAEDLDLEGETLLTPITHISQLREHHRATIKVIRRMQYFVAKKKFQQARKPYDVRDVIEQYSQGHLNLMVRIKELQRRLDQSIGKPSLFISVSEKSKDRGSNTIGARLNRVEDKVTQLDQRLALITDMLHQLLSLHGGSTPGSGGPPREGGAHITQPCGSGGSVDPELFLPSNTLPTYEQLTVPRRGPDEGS
KCNQ2 pot confirm – confirmation of rat KCNQ2 potassium channel potentiators; shares compounds with KCNQ2 enhance; CHO-KCNQ2 cells, FluxOR thallium flux fluorescence; potentiation, less the hit threshold, % at 10 µM; 68% of 1,200 active; AID 2287;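 active = fluorescence ratio rising 3 SD or more over the vehicle control mean in both replicates, plus primary screen hit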;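 also: peak minus minimum thallium fluorescence divided by baseline after K/Tl stimulus; 0% = vehicle mean plus 3 SD and 100% = vehicle minus unstimulated blank difference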
Kir21 spec – selectivity of KCNQ2 potentiators: effect on mouse Kir2.1; shares compounds with KCNQ2 enhance; HEK293 Kir2.1, FluxOR thallium flux fluorescence; activity over 3SD threshold, % at 10 µM; 2% of 1,200 active; AID 2345;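 active = fluorescence ratio rise of at least 3 SD above the vehicle-control mean, seen in both replicates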;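 also: 0% = vehicle mean plus 3 SD and 100% = vehicle minus no-stimulus blank window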
KCNQ2 W236L pot – potentiates the retigabine-insensitive rat KCNQ2 W236L mutant channel | current increase over 3SD of negative controls (%), hits give high values, % at 25 µM | 10% of 940 active | shares compounds with KCNQ2 enhance | CHO KCNQ2-W236L, automated patch clamp current | AID 2558;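 active = current increase at least 3 SD of the untreated controls above them in both duplicate recordings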
An asterisk follows results filed as active; i = inactive; . = no result shown; ! = a repeat was not active. Rows were chosen to be rich in hits. Some 1.6% of all compounds tested hit in one or more screens of this group.

SMILES | KCNQ2 inh | KCNQ2 enhance | Kir21 confirm | HEK293 Tl flux | others
O=C(NC(=S)Nc1cccc2cc(O)ccc12)c1ccccc1Br | i | . | . | .
Cc1cccc(Nc2c3c(nc4ccccc24)CCC3)c1 | i | . | 31.0%* | i
O=C(NNC1=C(C(=O)C(F)(F)F)CCC1)c1ccccc1Cl | i | 19.1* | i | i | CHO-K1 Tl ctr=-8.2;KCNQ1 pot spec=-20.0;KCNQ2 pot confirm=73.5*;Kir21 spec=-28.2;KCNQ2 W236L pot=i
CC(=O)c1ccc(OCCCC(=O)NCCc2ccccc2)cc1 | i | 1.82 | . | .
CCN(CC)CCCCNc1ncc2cc(-c3cc(OC)cc(OC)c3)c(NC(=O)NC(C)(C)C)nc2n1 | i | 0.06 | . | .
Cc1onc(-c2ccccc2)c1CNS(=O)(=O)c1ccccc1[N+](=O)[O-] | i | 0.48 | 60.5%* | i
CC(NS(=O)(=O)OCC(Cl)(Cl)Cl)c1ccc(Br)cc1 (configuration not stated) | i | . | 42.0%* | i
Cc1ccc(O)c(O)c1 | i | . | . | .
COCC(=O)N(CCc1ccc(OC)c(OC)c1)Cc1cc2cc(C)ccc2nc1Cl | i | . | . | .
CCN(CC)CC#CCC(C)(c1ccccc1)c1ccccc1 | i | . | i | i
CCOC(=O)C1CCCN(CCc2ccccc2)C1 (configuration not stated) | i | 1.38 | . | .
CCCCC(=O)NC1(C(F)(F)F)NC(=O)N(C)C1=O (configuration not stated) | i | . | . | .
COc1ccccc1OCCNS(=O)(=O)c1ccc2oc3ccccc3c2c1 | i | . | . | .
CCCc1nc(NCc2ccccc2)c(C#N)c2c1CCCC2 | i | . | . | .
CCc1nc(C)cn1S(=O)(=O)c1cc(F)ccc1OC | i | 1.88 | . | .
Oc1c(Cl)cc(Cl)cc1C=Nc1ccc(N2CCOCC2)cc1 | i | 4.3 | . | .
Cc1cc(C)n(C(=O)c2c([N+](=O)[O-])c(C)nn2C)n1 | i | 0.67 | . | .
COC(=O)c1ccccc1NC(=O)C1CCN(C(=O)c2ccc(OC)cc2)CC1 | i | . | . | .
CC(C)CNS(=O)(=O)c1ccc(S(=O)(=O)N2CCN(CCC#N)CC2)cc1 | i | . | . | .
Cc1cc(C(=O)CSc2nc3ccccc3o2)c(C)n1CC1CCCO1 (configuration not stated) | i | 0.77 | . | .
O=C(N/N=C/c1cccs1)c1[nH]ncc1Br | i | 11.1* | i | i | CHO-K1 Tl ctr=115.3*;KCNQ1 pot spec=-14.4;KCNQ2 pot confirm=43.2*;Kir21 spec=-32.6;KCNQ2 W236L pot=i
Cc1ccc(C)c(S(=O)(=O)N2CCN(C(=O)C3CC3C)CC2)c1 (configuration not stated) | i | . | . | .
O=C(CN1C(=O)NC2NC(=O)NC21)NC1CCCCC1 (configuration not stated) | i | . | . | .
CCCCc1cc(O)c(CCCC)c(O)c1 | i | 8.65* | . | . | CHO-K1 Tl ctr=-15.6;KCNQ1 pot spec=-14.8;KCNQ2 pot confirm=38.1*;Kir21 spec=-55.2;KCNQ2 W236L pot=i
CCc1nc(C)cn1S(=O)(=O)c1cc(Cl)c(OC)cc1Cl | i | 0.58 | 57.5%* | i
SMILES | KCNQ2 inh | KCNQ2 enhance | Kir21 confirm | HEK293 Tl flux | others
CN1CCN(c2ccc(NC(=O)c3ccc(C#N)cc3F)cc2Cl)CC1 | i | 0.96 | . | .
CC(C)(C)CC(C)(C)NC(=O)/C=C/C(=O)O | i | . | . | .
CCn1c(SCc2ccc(C#N)cc2)nnc1-c1ccc(S(=O)(=O)N2CCCCC2)cc1 | i | 1.19 | . | .
COc1ccc(N2CCN(c3nccs3)CC2)cc1 | i | . | . | .
Cc1ccc(C2CC(=O)NC(SCc3ccccc3)=C2C#N)o1 (configuration not stated) | i | . | 43.5%* | i
COc1ccccc1N=Nc1ccc(O)c2ncccc12 | i | 6.72* | i | i | CHO-K1 Tl ctr=-7.2;KCNQ1 pot spec=-21.1;KCNQ2 pot confirm=1.5*;Kir21 spec=-28.4;KCNQ2 W236L pot=i
CC1=NN(c2ccc(Br)cc2)C(=O)/C1=C/c1ccc(-c2ccccc2C(=O)O)o1 | i | 7.11* | i | i | CHO-K1 Tl ctr=-12.0;KCNQ1 pot spec=13.6*;KCNQ2 pot confirm=19.4*;Kir21 spec=-32.6;KCNQ2 W236L pot=i
COc1ccc(NS(=O)(=O)c2ccc(N3CCCC3)c(NC(=S)Nc3cccc(S(=O)(=O)N(C)C)c3)c2)cc1 | i | 0.14 | . | .
COc1ccc(C[C@H]2CN3C(=NC[C@H]3Cc3ccccc3)N2CCNC(=O)CCC2CCCCC2)cc1 | i | . | 47.0%* | i
CN(C(=O)COC(=O)c1sc2ccccc2c1Cl)C1CCCCC1 | i | . | . | .
O=C(CSc1nc(N2CCCCC2)nc(N2CCCCC2)n1)c1ccccc1 | i | 31.8* | i | i | CHO-K1 Tl ctr=-6.0;KCNQ1 pot spec=38.4*;KCNQ2 pot confirm=19.8*;Kir21 spec=-28.4;KCNQ2 W236L pot=i
CCOC(=O)C1=C(C)NC(SC)=C(C#N)C1CC(C)C (configuration not stated) | i | . | 74.5%* | i
CC(=O)c1ccc(NC(=O)c2ccc3nc(-c4ccco4)c(-c4ccco4)nc3c2)cc1 | i | . | . | .
Clc1ccc(/C=C/c2nc3ccccc3[nH]2)cc1 | i | . | . | .
COc1ccc(C(=O)CCN2CCN(c3ccccc3OC)CC2)cc1 | i | . | . | .
Cc1c(S(=O)(=O)N2CCN(c3cccc(C(F)(F)F)c3)CC2)c(=O)n(C)c(=O)n1C | i | 9.58* | i | i | CHO-K1 Tl ctr=5.5*;KCNQ1 pot spec=50.9*;KCNQ2 pot confirm=-21.8;Kir21 spec=-39.2
Cc1ccc(C(=O)C(OC(=O)CN2C(=O)c3ccccc3C2=O)c2ccccc2)cc1 (configuration not stated) | i | 1.92 | . | .
C=C(C(=O)c1ccccc1)C(C)C(=C)C(=O)c1ccccc1 | i | . | . | .
CCCCN(CCCC)c1nc(OC)nc(-n2nnc(C(C)=O)c2C)n1 | i | 8.03* | i | i | CHO-K1 Tl ctr=-11.5;KCNQ1 pot spec=-7.7;KCNQ2 pot confirm=-8.4;Kir21 spec=-43.1;KCNQ2 W236L pot=i
CN(C)C(=O)c1cn(-c2ccccc2)nc1-c1cccs1 | i | 0.55 | . | .
OCC1CCCCN1CC(O)COC(c1ccc(F)cc1)c1ccc(F)cc1 (configuration not stated) | i | . | . | .
S=c1nc(Cc2ccc(Cl)cc2)[nH]c2ccccc12 | i | 11.1* | i | 158.5%* | CHO-K1 Tl ctr=-7.9;KCNQ1 pot spec=-7.9;KCNQ2 pot confirm=6.1*;Kir21 spec=-41.1;KCNQ2 W236L pot=i
N#Cc1ccccc1N=C1CCCN1Cc1ccccc1 | i | . | . | .
